Screening data (PubChem BioAssay)
CFTR F508del cor: F508del CFTR correction, initial screen, CFBE line, single point. actives 0.36% (n = 350,000). AID 720511, 2013. CFBE cells, YFP halide quenching; stimulated with forskolin plus potentiator P3; % fluorescence drop versus neutral controls. activity (quench increase), % at 7.58 µM;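 active = mean added fluorescence quench of at least 8% versus neutral control, with both replicates also reaching 8%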;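 note: cells transiently co-express mutant CFTR-F508del with the halide-sensitive YFP; corrector assay measuring rescue of mutant channel to the surface after 24 h compound exposure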
ALR H2O2 inh: inhibitors of human ALR sulfhydryl oxidase, primary screen, biochemical, H2O2 detection, HRP-luminol luminescence, single point; purified ALR, DTT oxidation; inhibition, % (no concentration beside the values); FAD-linked sulfhydryl oxidase ALR (Homo sapiens), P55789; actives 3.8% (n = 290,000);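 active = mean replicate inhibition above about 79%, with every replicate also reaching it, limit read from the data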
NSD2 inh: NSD2 histone methyltransferase inhibitors, primary screen, biochemical, AlphaScreen, single concentration, set 2; actives 0.54% (n = 310,000); NSD2 peptide methylation, 120 min; Histone-lysine N-methyltransferase NSD2 (Homo sapiens), O96028; AID 743445, 2014; inhibition, % at 12.5 µM; in the data active = inhibition above about 50%
PglD inh: C. jejuni PglD acetyltransferase inhibitors, primary screen, biochemical, DTNB colorimetric, single point; AID 602405, 2012; inhibition, % at 12.5 µM; actives 0.098% (n = 360,000); purified PglD enzyme, DTNB colorimetric CoA detection; in the data active = inhibition above about 16%, passing the limit was not always enough
CASP6 VEID inh: human caspase-6 inhibitors, primary screen, biochemical, VEID-R110 fluorescence, single point, set 2; P55212; purified caspase-6, Z-VEID-R110 cleavage fluorescence; inhibition, % at 12.5 µM; actives 0.53% (n = 350,000); AID 686996, 2013;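 active = mean inhibition across replicates at least about 35%, with every replicate also reaching that limit, limit read from the data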;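 note: 0% = median of neutral control wells and 100% = no fluorescence left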
Target sequence (P55212 24-179 limits assumed): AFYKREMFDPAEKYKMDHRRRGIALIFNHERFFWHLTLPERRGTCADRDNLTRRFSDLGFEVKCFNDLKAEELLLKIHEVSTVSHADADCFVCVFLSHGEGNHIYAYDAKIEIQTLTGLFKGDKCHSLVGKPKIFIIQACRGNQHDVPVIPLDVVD
Target sequence (P55212 194-293 limits assumed): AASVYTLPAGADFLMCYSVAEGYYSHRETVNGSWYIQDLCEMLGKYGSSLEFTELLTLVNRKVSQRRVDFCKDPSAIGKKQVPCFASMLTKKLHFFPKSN
HIV Env fusion: inhibitors of HIV-1 Env-driven cell-cell fusion, primary screen, HeLa-JRFL effector, CEM21 target cells, luciferase. inhibition, % at 12.3 µM. actives 1.1% (n = 360,000). AID 651610, 2012;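 active = mean replicate inhibition score of at least 50 and every replicate individually at or above 50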;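 note: 0% = plate neutral controls and 100% = maraviroc near 300 nM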
Starred values were filed as active, the others as inactive; x = no result shown; [ ] = remark or other dose. A selection: hits, their analogues and other compounds. The true share with any hit is near 4.1%.

SMILES	CFTR F508del cor	ALR H2O2 inh	NSD2 inh	PglD inh	CASP6 VEID inh	HIV Env fusion
COc1ccc2c3c(n(C)c2c1)[C@H](CO)N(CC1CCCCC1)CC31CCN(C(=O)CN(C)C)CC1	1	x	x	x	x	x
CC(C)CC#Cc1ccc2c(c1)O[C@H](CN(C)C(=O)Cc1cccnc1)[C@@H](C)CN([C@H](C)CO)S2(=O)=O	-2	x	x	0	x	-27[16.7 µM]
O=C(Nc1ccc(F)cc1)N1C[C@H]2[C@@H](c3ccccc31)[C@H](CO)N2C(=O)Cc1ccccc1	2	x	x	1	2	x
O=C(c1ccccc1)N1CCC(=O)N1c1ccccc1	x	-6	-3	x	x	-276
O=C(Nc1nc2ccccc2s1)c1cc(-c2ccco2)nc2ccccc12	x	5	4	x	1	22
C[C@@H]1CCCCO[C@@H](CN(C)C(=O)Nc2ccc(C(F)(F)F)cc2)[C@@H](C)CN([C@H](C)CO)C(=O)c2cc(NS(=O)(=O)c3ccc(Cl)cc3)ccc2O1	1	x	x	3	-1	-1[16.7 µM]
O=C(C1CCCC1)N1CCN=C1SCc1cccc([N+](=O)[O-])c1	4	99*	1	x	-1	13
C[C@H]1CN([C@@H](C)CO)C(=O)c2cccc(NC(=O)NC3CCCCC3)c2O[C@@H]1CN(C)Cc1ccc(C(=O)O)cc1	5	x	x	8	0	8[16.7 µM]
O=C(N/N=C/C=C/c1ccccc1[N+](=O)[O-])c1cccs1	-3	x	1	2	-4	-15
CCCC#Cc1cnc2c(c1)C(=O)N([C@@H](C)CO)C[C@@H](C)[C@@H](CN(C)S(=O)(=O)c1ccccc1)O2	1	x	x	2	4	22[16.7 µM]
Cn1c(=O)oc2cc(S(=O)(=O)N3CCCC3)ccc21	-1	-6	x	0	-3	62*
Cc1ccc(-c2nc(CS(=O)(=O)CC(=O)N3CCc4ccccc4C3)c(C)o2)cc1	2	10	x	4	2	24
COc1ccc(CC(=O)Nc2cccc(S(=O)(=O)N3CCCCCC3)c2)cc1OC	x	-9	0	-3	x	68*
CCOC(=O)C1CCN(Cc2c(F)cccc2Cl)CC1	1	98*	2	x	0	x
Cc1nc2ccc(N)cc2s1	-1	99*	x	1	-2	-2
Cc1cc2c(ncn2Cc2ccccc2)c(N)c1C	-1	93*	2	x	x	8
Cc1ccc(C)c(S(=O)(=O)/N=C2\C=C(NS(=O)(=O)c3ccccc3)C(=O)c3ccccc32)c1	5	-12	97*	-3	25	10
CCOC(=O)C1=C(C)NC(C)=C(C(=O)OC)C1c1cccc([N+](=O)[O-])c1 (stereo not given)	3	x	x	4	x	12
O=C(CCS(=O)(=O)c1ccccc1)NC1CCCCC1	-1	84*	-3	-1	3	-13
CCN(CCCNC(=O)CNC(=O)Cn1cnc2ccccc2c1=O)c1ccccc1	x	98*	-1	2	x	x
C[C@H]1CN([C@@H](C)CO)C(=O)c2cccc(NS(=O)(=O)c3ccc(F)cc3)c2O[C@@H]1CN(C)Cc1ccc(-c2ccccc2)cc1	-2	x	x	1	x	-28[16.7 µM]
Cc1ccc(C(=O)O)cc1-c1ccc(/C=C2\SC(=O)N(CC(=O)Nc3ccccc3)C2=O)o1	-1	0	19	-2	35*	1
CCCC#Cc1ccc2c(c1)O[C@H](CN(C)S(=O)(=O)c1cccc(F)c1)[C@@H](C)CN([C@H](C)CO)S2(=O)=O	-3	x	x	-1	0	11[16.7 µM]
CO[C@@H]1CN(C)C(=O)c2ccc(NC(C)=O)cc2OC[C@H](C)N(C(=O)CN(C)C)C[C@H]1C	-1	x	x	-1	x	-15[16.7 µM]
CC(C)(/C=N/NC(=O)CSCc1ccccc1Cl)CCC#N	x	98*	-3	x	x	-16
